Source: PubChem BioAssay (NCI)
Values joined by “and” are separate entries in the source; they are usually repeats but may differ in a detail not shown here. Identical values can stand only once. Compounds without any hit were thinned out: in the full panel of roughly 83,000, 20% have a hit.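 Values shown are percent growth following 48 h exposure of cells in 96-well plates to a single concentration of compound; below 10 was considered active.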 Active and inactive are the calls of the source.

Tested on: KM12 colon
Experiment: NCI-60 one-dose screen, 48 h (100 = growth as untreated, 0 = no growth, -100 = all killed)
Settings: 10 µM

SMILES	growth
COc1cc2cc(C(=O)N3C[C@@H](CCl)c4c3cc(OC(=O)N3CCN(C)[C@@H]5CSSC[C@@H]53)c3ccccc43)[nH]c2c(OC)c1OC	0.977% (active)
COc1cc2cc(C(=O)N3C[C@@H](CCl)c4c3cc(OC(=O)N3CCN(C(=O)CCC(=O)N5CCN(C)CC5)[C@@H]5CSSC[C@@H]53)c3ccccc43)[nH]c2c(OC)c1OC	-74.6% (active)
COC(=O)c1ccc(-n2cc(CCCN(CCNc3ccnc4cc(Cl)ccc34)C(=O)CCC(=O)O[C@@H]3O[C@@H]4OC5(C)CC[C@H]6[C@H](C)CC[C@@H]([C@H]3C)[C@@]46OO5)nn2)cc1	32.6% (inactive)
O=C([Se]C1C=CCCC1)c1ccc(C(=O)[Se]C2C=CCCC2)s1 (stereo not given)	-64.9% (active)
O=C(/C=C/c1cccc(Br)c1)c1nc2ccccc2n1Cc1ccc(F)cc1	41.4% (inactive)
CC[C@]12C=CCN3CC[C@@]4(c5ccc(OC)cc5N(C)[C@H]4[C@@](O)(C(=O)OC)[C@@H]1OC(=O)CCC[P+](c1ccc(C)cc1)(c1ccc(C)cc1)c1ccc(C)cc1)[C@@H]32	-76.1% (active)
O=C(NC([Se])=NC1CCCCC1)c1ccccc1	35.5% (inactive)
O=C(/C=C/c1ccc(F)cc1)c1nc2ccccc2n1Cc1ccc(F)cc1	-4.81% (active)
O=C(/C=C/c1ccccc1)c1nc2ccccc2n1Cc1ccc(Br)cc1	-32.5% (active)
C=CC[Se]C(=O)c1cncc(C(=O)[Se]CC=C)c1	-73.1% (active)
COc1ccc(OC)c(/C=C/C(=O)c2nc3ccccc3n2Cc2ccc(F)cc2)c1	-20.9% (active)
O=C(/C=C/c1ccc(F)cc1)c1nc2ccccc2n1Cc1ccc(Br)cc1	-25.3% (active)
CC[C@]12C=CCN3CC[C@@]4(c5ccc(OC)cc5N(C)[C@H]4[C@@](O)(C(=O)OC)[C@@H]1OC(=O)CCCC[P+](c1ccc(C)cc1)(c1ccc(C)cc1)c1ccc(C)cc1)[C@@H]32	-73.6% (active)
CC(C)N=C([Se])NC(=O)c1cccs1	16.7% (inactive)
CC1=C(CCC=NNC(N)=O)C2=C(C)C3(CC3)[C@@](C)(O)C(=O)C2=C1	1% (active)
Cc1ccc2[nH]c(=S)n(-c3ccc(F)cc3)c(=O)c2c1	103% (inactive)
C#CC[Se]C(=O)c1ccc2n[se]nc2c1	95.2% (inactive)
CC1=C(COCCOC(=O)c2ccc(S(=O)(=O)F)cc2)C2=C(C)C3(CC3)[C@@](C)(O)C(=O)C2=C1	29.6% (inactive)
CC12CCC3(CCC(=O)NCCCNc4ccnc5cc(Cl)ccc45)[C@@](C)(OO[C@]3(C)O1)O2	9.24% (active)
O=C(/C=C/c1ccc(Br)cc1)c1nc2ccccc2n1Cc1ccc(Br)cc1	22.5% (inactive)
COC(=O)CCn1c(-c2ccc(-n3cc(-c4ccc(O[C@H]5O[C@@H]6OC7(C)CC[C@H]8[C@H](C)CC[C@@H]([C@H]5C)[C@@]68OO7)cc4)nn3)cc2)nc2ccccc21	18% (inactive)
CC1=C(C=O)C2=C(C)C3(CC3)[C@@](C)(O)C(=O)C2=C1	16.3% (inactive)
N#C[Se]CC(=O)Nc1cccc(C(F)(F)F)c1	41.5% (inactive)
CCC[Se]C(=O)c1ccc(C(=O)[Se]CCC)s1	5.4% (active)
C[C@H]1[C@@H](CC(=O)N[C@@H](Cc2coc3ccccc23)B(O)O)O[C@@H]2OC3(C)CC[C@H]4[C@H](C)CC[C@@H]1[C@@]24OO3	-20.4% (active)
O=C(/C=C/c1ccco1)c1nc2ccccc2n1Cc1ccc(F)cc1	50.8% (inactive)
COC(=O)C[C@](O)(CCC(C)C)C(=O)O[C@H]1C(OC)=C[C@@]23CCCN2CCc2cc4c(cc2[C@@H]13)OCO4	-22.3% (active)
C[C@H]1[C@H](OC(=O)CCC(=O)N(CCCc2cn(-c3ccc(C#N)cc3)nn2)CCNc2ccnc3cc(Cl)ccc23)O[C@@H]2OC3(C)CC[C@H]4[C@H](C)CC[C@@H]1[C@@]24OO3	31.4% (inactive)

Tested on: MDA-MB-468 breast
Experiment: as above
Settings: 10 µM unless noted

SMILES	growth
CC1=C(CCC=O)C2=C(C)C3(CC3)[C@@](C)(O)C(=O)C2=C1	-86.5% (active)
COC(=O)C[C@](O)(CCC(C)C)C(=O)O[C@@H]1C(OC)=C[C@]23CCCN2CCc2cc4c(cc2[C@H]13)OCO4	-83.8% (active)
O=C(/C=C/c1ccc(Cl)cc1)c1nc2ccccc2n1Cc1ccc(F)cc1	-5.26% (active)
CC[C@]12C=CCN3CC[C@@]4(c5ccc(OC)cc5N(C)[C@H]4[C@@](O)(C(=O)OC)[C@@H]1OC(=O)CCC[P+](C1CCCCC1)(C1CCCCC1)C1CCCCC1)[C@@H]32	-79.6% (active)
CC1=C2C(=C[C@@](C)(COP(=O)(Oc3ccccc3)Oc3ccccc3)[C@@H]2O)C(=O)[C@@](C)(O)C12CC2	-89.8% (active)
CC(=O)Oc1ccccc1C(=O)NC([Se])=NC1CCCCC1	-4.29% (active)
CCOP(=O)(CC(F)(F)C(F)(F)F)OCC	-59.3% (active)
CC(C)C[C@H](NC(=O)CNC(=O)C[C@H]1O[C@@H]2OC3(C)CC[C@H]4[C@H](C)CC[C@@H]([C@H]1C)[C@@]24OO3)B(O)O	-60.8% (active)
C[C@H]1[C@@H](Oc2ccc(-c3cn(-c4ccnc5cc(Cl)ccc45)nn3)cc2)O[C@@H]2OC3(C)CC[C@H]4[C@H](C)CC[C@@H]1[C@@]24OO3	36.9% (inactive)
C[C@H]1[C@H](OC(=O)CCC(=O)N(CCCc2cn(-c3ccc([N+](=O)[O-])cc3)nn2)CCNc2ccnc3cc(Cl)ccc23)O[C@@H]2OC3(C)CC[C@H]4[C@H](C)CC[C@@H]1[C@@]24OO3	31.2% (inactive)
COc1cc2cc(C(=O)N3C[C@@H](CCl)c4c3cc(OC(=O)N3CCN(C)[C@@H]5CSSC[C@@H]53)c3ccccc43)[nH]c2c(OC)c1OC	-80% (active)
COc1cc2cc(C(=O)N3C[C@@H](CCl)c4c3cc(OC(=O)N3CCN(C(=O)CCC(=O)N5CCN(C)CC5)[C@@H]5CSSC[C@@H]53)c3ccccc43)[nH]c2c(OC)c1OC	-91.5% (active)
COC(=O)c1ccc(-n2cc(CCCN(CCNc3ccnc4cc(Cl)ccc34)C(=O)CCC(=O)O[C@@H]3O[C@@H]4OC5(C)CC[C@H]6[C@H](C)CC[C@@H]([C@H]3C)[C@@]46OO5)nn2)cc1	33.3% (inactive)
O=C([Se]C1C=CCCC1)c1ccc(C(=O)[Se]C2C=CCCC2)s1 (stereo not given)	-95.7% (active)
O=C(/C=C/c1cccc(Br)c1)c1nc2ccccc2n1Cc1ccc(F)cc1	4.89% (active)
CC[C@]12C=CCN3CC[C@@]4(c5ccc(OC)cc5N(C)[C@H]4[C@@](O)(C(=O)OC)[C@@H]1OC(=O)CCC[P+](c1ccc(C)cc1)(c1ccc(C)cc1)c1ccc(C)cc1)[C@@H]32	-92.1% (active)
O=C(NC([Se])=NC1CCCCC1)c1ccccc1	55% (inactive)
O=C(/C=C/c1ccc(F)cc1)c1nc2ccccc2n1Cc1ccc(F)cc1	-15.7% (active)
O=C(/C=C/c1ccccc1)c1nc2ccccc2n1Cc1ccc(Br)cc1	-93.1% (active)

SMILES	growth
C=CC[Se]C(=O)c1cncc(C(=O)[Se]CC=C)c1	-85.2% (active)
COc1ccc(OC)c(/C=C/C(=O)c2nc3ccccc3n2Cc2ccc(F)cc2)c1	-57.3% (active)
O=C(/C=C/c1ccc(F)cc1)c1nc2ccccc2n1Cc1ccc(Br)cc1	-90.8% (active)
CC[C@]12C=CCN3CC[C@@]4(c5ccc(OC)cc5N(C)[C@H]4[C@@](O)(C(=O)OC)[C@@H]1OC(=O)CCCC[P+](c1ccc(C)cc1)(c1ccc(C)cc1)c1ccc(C)cc1)[C@@H]32	-92.5% (active)
CC(C)N=C([Se])NC(=O)c1cccs1	64.4% (inactive)
CC1=C(CCC=NNC(N)=O)C2=C(C)C3(CC3)[C@@](C)(O)C(=O)C2=C1	-81.5% (active) and -65.8% (active)
Cc1ccc2[nH]c(=S)n(-c3ccc(F)cc3)c(=O)c2c1	92.1% (inactive)
C#CC[Se]C(=O)c1ccc2n[se]nc2c1	25.9% (inactive)
CC1=C(COCCOC(=O)c2ccc(S(=O)(=O)F)cc2)C2=C(C)C3(CC3)[C@@](C)(O)C(=O)C2=C1	-87.5% (active)
CC12CCC3(CCC(=O)NCCCNc4ccnc5cc(Cl)ccc45)[C@@](C)(OO[C@]3(C)O1)O2	-38.3% (active)
O=C(/C=C/c1ccc(Br)cc1)c1nc2ccccc2n1Cc1ccc(Br)cc1	-74.3% (active)
COC(=O)CCn1c(-c2ccc(-n3cc(-c4ccc(O[C@H]5O[C@@H]6OC7(C)CC[C@H]8[C@H](C)CC[C@@H]([C@H]5C)[C@@]68OO7)cc4)nn3)cc2)nc2ccccc21	11.1% (inactive)
CC1=C(C=O)C2=C(C)C3(CC3)[C@@](C)(O)C(=O)C2=C1	-33.8% (active)
N#C[Se]CC(=O)Nc1cccc(C(F)(F)F)c1	-86.7% (active)
CCC[Se]C(=O)c1ccc(C(=O)[Se]CCC)s1	-80.6% (active)
C[C@H]1[C@@H](CC(=O)N[C@@H](Cc2coc3ccccc23)B(O)O)O[C@@H]2OC3(C)CC[C@H]4[C@H](C)CC[C@@H]1[C@@]24OO3	-60.6% (active)
COC(=O)C[C@](O)(CCC(C)C)C(=O)O[C@H]1C(OC)=C[C@@]23CCCN2CCc2cc4c(cc2[C@@H]13)OCO4	-39.7% (active)
C[C@H]1[C@H](OC(=O)CCC(=O)N(CCCc2cn(-c3ccc(C#N)cc3)nn2)CCNc2ccnc3cc(Cl)ccc23)O[C@@H]2OC3(C)CC[C@H]4[C@H](C)CC[C@@H]1[C@@]24OO3	46% (inactive)
